Source: PubChem
Rows were chosen to be rich in hits. Some 6.2% of all compounds tested hit in one or more screens of this group.
Lassa entry inh – inhibitors of Lassa virus binding or cell entry. Lassa virus pseudotype entry inhibition, cell reporter. Potency, µM (series often up to 37.9 µM), hits mostly inhibitors. 300,000 compounds, 1.2% hits. AID 540256; calls by dose curve; tested in HEK293 cells; further: nearly all actives have a fitted effect of over 50% in size
FMDV antiviral – foot and mouth disease virus antiviral activity; FMDV antiviral cell-based qHTS; Potency, µM (series often up to 57.9 µM), most hits filed as inhibitors; 410,000 compounds, 1.2% hits; calls by dose curve; tested in HEK293T cells; further: read-out not given here; nearly all actives have a fitted effect of over 45% in size
HCMV antiviral – human cytomegalovirus inhibition; HFF cells, HCMV-luciferase reporter, 72 h; stronger effect = lower value; activity change, negative = inhibition, % at 57.5 µM; 410,000 compounds, 4.5% hits; AID 1259415; in the data active means activity change below about -60%; inconclusive means no clear call, values can overlap the other calls; inactive means above about -39%
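Two compound doses tested in HFFs infected with HCMV-luciferase, MOI 1 PFU/cell, 72 h at 37C. Lysate luminescence read with OneGlo; data normalized against buffer-only and 10uM Salinomycin inhibitor controls.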
MARV entry inh – inhibitors of Marburg virus binding or cell entry | 300,000 compounds, 1.8% hits | Marburg virus pseudotyped entry inhibition, cell reporter | Potency, µM (top dose mostly 37.8 µM), usual class: inhibitors; calls by dose curve; tested in HEK293 cells
Large screens that a line does not name were inactive; ! = a repeat was not active.

COc1ccc(-c2csc3ncnc(N4CCN(S(=O)(=O)c5cccc(C(F)(F)F)c5)CC4)c23)cc1	HCMV antiviral inconclusive
c1ccc2c(-c3ccc4nncn4c3)cncc2c1	HCMV antiviral -70.3 (no result: Lassa entry inh, MARV entry inh)
CSc1ccc(CN(C)C(=O)c2cc(=O)c3ccccc3o2)cc1	none
COc1ccc(CC(=O)Nc2ccc(S(=O)(=O)N(C)C3CCN(C)CC3)cc2)cc1	none (no result: Lassa entry inh, MARV entry inh)
N#Cc1ccccc1CN1CCN(c2ncc(C(=O)NCc3ccco3)s2)C1=O	none (no result: Lassa entry inh, FMDV antiviral, MARV entry inh)
COc1cc(CNCCCO)ccc1OCC(=O)NC(C)(C)C	none
CN1CCN(C2=C(Cl)C(=O)N(C3CCCCC3)C2=O)CC1	HCMV antiviral -95.3
Cc1sc2ncnc(N3CCC(C(=O)N(C)CC(=O)Nc4cccc(F)c4)CC3)c2c1C	FMDV antiviral 17.8µM, HCMV antiviral -87.7 (no result: Lassa entry inh, MARV entry inh)
O=c1c2ccccc2[nH]c(=S)n1-c1cccc(S(=O)(=O)N2CCCC2)c1	HCMV antiviral -77
Nc1cccc(-c2nc3ncccc3o2)c1	Lassa entry inh inconclusive
CCOC(=O)c1ccccc1NC(=O)CSc1nnc(CC)n2c1cc1occc12	none (no result: MARV entry inh)
Cc1cc(C)c(NS(=O)(=O)c2ccccc2)c(C)c1NS(=O)(=O)c1ccccc1	Lassa entry inh inconclusive, HCMV antiviral -72, MARV entry inh inconclusive
Cc1ccc(O)c(C(CC(=O)N2CCCC2)c2ccccc2)c1 (stereo unspecified)	none (no result: HCMV antiviral)
Cc1ccc(NC(=O)CSc2nc(N)c3c4c(sc3n2)CSC(C)(C)C4)cc1	Lassa entry inh 21µM, FMDV antiviral inconclusive, MARV entry inh inconclusive
Cc1cc(O)c(C(C)C)cc1C1(c2cc(C(C)C)c(O)cc2C)OC(=O)c2ccccc21	Lassa entry inh inconclusive, FMDV antiviral inconclusive, HCMV antiviral -102.6, MARV entry inh inconclusive
O=S(=O)(c1ccccc1)N1CCN(c2cc(-c3ccccc3)nc3ncnn23)CC1	Lassa entry inh 14.6µM, FMDV antiviral inconclusive, HCMV antiviral -90.9, MARV entry inh inconclusive
CN(C)Cc1c(O)ccc2[nH]cnc12	HCMV antiviral -94.9
CC(C(=O)NC1CCCC1)n1c(-c2ccncc2)nc2ccccc21 (stereo unspecified)	none (no result: Lassa entry inh, MARV entry inh)
COc1ccc(CNCC(O)(c2ccccc2)c2ccc(Cl)cc2)cc1 (stereo unspecified)	HCMV antiviral inconclusive, MARV entry inh inconclusive
Cc1c(C(C)C)c(=O)n(-c2ccc(S(=O)(=O)NCc3ccccc3)cc2)n1C	Lassa entry inh 2µM, FMDV antiviral inconclusive, HCMV antiviral -85.2, MARV entry inh inconclusive
COc1cc(OC)c(OC)cc1CN1CCCC(n2cc(C(=O)N3CCCCC3)nn2)C1 (stereo unspecified)	none (no result: Lassa entry inh, HCMV antiviral, MARV entry inh)
O=C(ONC(=O)C1C2C=CC(C2)C1C(=O)NOC(=O)c1ccccc1)c1ccccc1 (stereo unspecified)	Lassa entry inh 7.9µM, MARV entry inh 4µM
O=C(CSc1nc2ccsc2c(=O)n1-c1ccc(Br)cc1)NCc1ccccc1	none (no result: MARV entry inh)
CCN(c1ccc(OC)cc1)S(=O)(=O)c1ccc(-c2cc(C)no2)s1	HCMV antiviral -75.7 (no result: Lassa entry inh, MARV entry inh)
CC(=O)Nc1ccc(S(=O)(=O)Nc2ccc3c(c2)OCCO3)cc1Cl	HCMV antiviral -87.7
COC(=O)c1ccc(C(=O)NCC2Cc3cccc(-c4ccc(C(=O)OC)cn4)c3O2)cc1 (stereo unspecified)	none (no result: Lassa entry inh, HCMV antiviral, MARV entry inh)
Cc1c2cnn(CC(=O)NCCN3CCOCC3)c(=O)c2c(C)n1Cc1ccc(F)cc1	HCMV antiviral -72.3 (no result: Lassa entry inh, MARV entry inh)
CC(=O)N1CCc2cc(S(=O)(=O)NC(CC(C)C)C(=O)NCCc3ccc(C)cc3)ccc21 (stereo unspecified)	none
C=CCNC(=S)N/N=C/c1ccc(-c2ccc(OC)cc2)o1	Lassa entry inh 1.8µM, FMDV antiviral 14µM, MARV entry inh inconclusive
COc1ccccc1Nc1ncnc2scc(-c3ccc(F)cc3)c12	FMDV antiviral inconclusive, HCMV antiviral -83 (no result: MARV entry inh)
O=C1CN(C(=O)c2ccc(S(=O)(=O)N3CCCCC3)cc2)C(c2ccc(F)cc2)c2cc(Cl)ccc2N1 (stereo unspecified)	Lassa entry inh inconclusive, FMDV antiviral inconclusive, MARV entry inh 8.9µM
COc1cccc(CNC(=O)CCCN2C(=O)CCn3nc(-c4cccn4C)cc32)c1	none (no result: MARV entry inh)
CCOC(=O)CN1C(=O)C2(CC(C)=C[C@@H](C)O2)c2c(Br)cccc21 (stereo partly specified)	Lassa entry inh inconclusive (no result: FMDV antiviral, HCMV antiviral)
COc1cccc(-c2nnc3sc(C4CCCCC4)nn23)c1	HCMV antiviral -84
Cc1cc(C(C)(C)C)cc(C)c1CCNC(=O)c1ccc[n+]([O-])c1	Lassa entry inh 3.2µM, HCMV antiviral inconclusive, MARV entry inh 0.63µM
Cc1ccc(S(=O)(=O)N(CC(=O)N2CCC(C)CC2)c2ccccc2)cc1	none
C=C(C)C(=O)OCC(O)COc1ccc(C(C)(C)c2ccc(OCC(O)COC(=O)C(=C)C)cc2)cc1 (stereo unspecified)	FMDV antiviral 40µM (no result: Lassa entry inh, MARV entry inh)
COc1cccc(CNC(=O)Cn2cccc2C(=O)c2ccccc2)c1	HCMV antiviral -96
